The results in this text go back to PubChem BioAssay (Tox21).

Each structure is given as a SMILES string. Values without a mark were called inactive. Activity calls are given as the source filed them. Calls follow the shape of the dose curve; as a rule, active = well fitted curve in the direction sought with a large enough effect in the repeat runs; inconclusive = weak or mixed curves; inactive = flat fitted curve, though single readings scatter.
% is scaled to controls: 0 for no effect and ±100 for the full control effect.

This assay in a line: qHTS assay to test for compound auto fluorescence at 460 nm (blue) in HEK293 cell free culture (AID 720681). The conditions noted are these: cell-free medium, autofluorescence 405/460 nm (blue); series mostly up to 91.3 µM; fluorescence, % of fluorescent control: at the top concentration. The source says: U.S. Tox21 Program National Center for Advancing Translational Sciences [NCATS] NIH Chemical Genomics Center [NCGC] U.S. Environmental Protection Agency [EPA] National Institutes of Environmental Health Sciences [NIEHS] National Toxicology Program [NTP] U.S. Food and Drug Administration [FDA] Tox21 Assay Overview: Compound auto fluorescence often interferes with screening of the compound library against various biological targets and signaling pathways. Some of these compounds may have fluorophoric properties. Such properties may interfere with the assay outputs resulting in false positives and/or negatives. To decrease such complications and ensure the compound activities are relevant in terms of biological response, the Tox21 10K compound library was screened for auto fluorescence. From the fluorophores used as reporter signals in our screening assays, the auto fluorescence equivalencies of compounds against three fluorophores have been evaluated: Triamterene, Fluorescein and Rose Bengal sodium for blue, green and red fluorescence, respectively. The fluorescence intensities were measured using Excitation/Emission wavelengths at 405/460nm, 485/535nm and 540/590nm for blue, green and red labels, respectively. This assay includes the blue fluorescence data.
Tox21 Assay Protocol Summary: 5 uL of culture medium (DMEM containing 10% FBS) per well was dispensed into black wall/clear bottom 1536-well plates using a Multidrop Combi Dispenser (ThermoFisher Scientific, Waltham, MA). After 23 nL compound or DMSO vehicle was transferred into assay plate by a pintool work station (Kalypsys, San Diego, CA), fluorescence intensities in the assay plates were measured by an Envision (PerkinElmer, Shelton, CT) plate reader using three labels for measuring blue, green and red fluorescence at […] 460, 535 and 590nm respectively.
On to `CC1(C)C(=O)N(Br)C(=O)N1Cl`, for which the “fluorescence, % of fluorescent control” value was -0.134%.
Same read-out and setting: with `CCN(Cc1cccc(S(=O)(=O)O)c1)c1ccc(C(=C2C=CC(=[N+](CC)Cc3cccc(S(=O)(=O)[O-])c3)C=C2)c2ccccc2)cc1` the figure was 1.35%; with `CCC1(C)CC(=O)NC1=O` (stereo not given), 0.0604% [at 46 µM].
For the compound `C[N+]1(C)CCC(=C(c2ccccc2)c2ccccc2)CC1`, the fluorescence, % of fluorescent control was -0.269% [at 18.6 µM].
With `CC(=O)[C@H]1CC[C@H]2[C@@H]3C[C@H](C)C4=CC(=O)CC[C@]4(C)[C@H]3[C@@H](O)C[C@]12C`, the fluorescence, % of fluorescent control was -0.0076% [at 18.6 µM].
Consider `CC#N`, for which the “fluorescence, % of fluorescent control” value is -0.0421%.
With `CC(C)(C)CC(C)(C)c1ccc(OCCO)cc1`, the Potency entry is “inactive”.
In the case of `CCCCN(CCCC)C(=S)SSC(=S)N(CCCC)CCCC`, the “fluorescence, % of fluorescent control” value was -0.118%.
In the case of `CC(C)C(OC(=O)c1ccccc1)C(C)(C)COC(=O)c1ccccc1` (stereo not given), the “fluorescence, % of fluorescent control” value was -0.0177%.
Same read-out and setting: with `Nc1ccc(C(=O)OCCCOC(=O)c2ccc(N)cc2)cc1` the figure was -0.16%.
On the same count and under the same terms, next, `COC(=O)CC(=O)C(C)(C)C`: 0.0869%.
The same measure, in the same setting: next, `Cc1cnc(C)c(C)n1`: 0.0223% [at 95.7 µM]; `COc1cc2ncnc(Nc3ccc(F)c(Cl)c3)c2cc1OCCCN1CCOCC1`: -0.0083% [at 46 µM]; `C=CC(C)(O)CCCC(C)CCCC(C)CCCC(C)C` (stereo not given): -0.0754%.
`CCCCC1C(=O)N(c2ccccc2)N(c2ccc(O)cc2)C1=O` (stereo not given): the fluorescence, % of fluorescent control is -0.0788% [at 18.6 µM].
Consider `O=C(O)C(Cc1cc(I)c(O)c(I)c1)c1ccccc1` (stereo not given), for which the “fluorescence, % of fluorescent control” value was -0.0615% [at 46 µM].
Same read-out and setting: next, `COC(=O)[C@@H]1CC2=CC(=O)CC[C@]2(C)[C@@]23O[C@@H]2C[C@@]2(C)[C@@H](CC[C@@]24CCC(=O)O4)[C@H]13`: 0.0182% [at 46 µM]; `Cc1oc(C)c(C(=O)Nc2ccccc2)c1C`: 0.0839%; `NC(=O)Nc1ccc(Cl)cc1`: -0.0343%.
Take `Cc1nc2ccccn2c(=O)c1CCN1CCC(C(=O)c2ccc(F)cc2)CC1`: the “fluorescence, % of fluorescent control” value is 0.0776% [at 46 µM].
Regarding `Cc1c(C(=O)NN2CCCCC2)nn(-c2ccc(Cl)cc2Cl)c1-c1ccc(Cl)cc1`, the “fluorescence, % of fluorescent control” value was -0.0053% [at 46 µM].
With `CNC(=S)NC`, the “fluorescence, % of fluorescent control” value was -0.0138%.
Still for that read-out and setting: next, `CC1=NN(c2ccc(C(=O)O)cc2)C(=O)C1`: 0.158%; `CCCCCCCC/C=C\CCCCCCCC(=O)OC`: 0.147%.
Take `Cc1oncc1C(=O)Nc1ccc(C(F)(F)F)cc1`: the Potency result was “inactive”.
On to `NC(=O)N(O)[C@@H]1COc2cc(OCc3ccccc3)ccc21`, for which the “fluorescence, % of fluorescent control” value was 1.12%.
Consider `CO[C@@]12[C@H](COC(N)=O)C3=C(C(=O)C(C)=C(N)C3=O)N1C[C@@H]1N[C@@H]12`, for which the “fluorescence, % of fluorescent control” value is 0.167% [at 46 µM].
Consider `O=C(O)c1ccc(CO)o1`, for which the “fluorescence, % of fluorescent control” value was -0.0147% [at 95.7 µM].
The same measure, in the same setting: next, `CCOC(=O)[C@@H](C)Oc1ccc(Oc2nc3ccc(Cl)cc3o2)cc1`: -0.0731%; `CCCCCCCCCCCCCCC[C@H](O)[C@@H](N)CO`: -0.0498% [at 46 µM].
In the case of `CC(C)=CC=O`, the “fluorescence, % of fluorescent control” value was 0.0888% [at 95.7 µM].
The same measure, in the same setting: with `CC(=N\O)/C(C)=N/O` the figure was 0.0267%; with `ON(Cc1ccccc1)Cc1ccccc1`, 0.0625%.
Regarding `CCC(C)(O)CCC=C(C)C` (stereo not given), the “fluorescence, % of fluorescent control” value is -0.0016%.
`CCCCC(=O)O[C@]1(C(=O)CO)CC[C@H]2[C@@H]3CCC4=CC(=O)CC[C@]4(C)[C@H]3[C@@H](O)C[C@@]21C`: the “fluorescence, % of fluorescent control” value was 0.121% [at 46 µM].
The same measure, in the same setting: with `O=C(O)c1snc(Cl)c1Cl` the figure was -0.0734%.
With `OC(CCCN1CCCCC1)(c1ccccc1)c1ccccc1`, the “fluorescence, % of fluorescent control” value was 0.0212% [at 46 µM].
As to `CCn1cc(C(=O)O)c(=O)c2cc(F)c(N3CCNCC3)nc21`, the fluorescence, % of fluorescent control is -0.0171% [at 18.6 µM].
The same measure, in the same setting: with `CCCCC/C(=C\c1ccccc1)CO` the figure was -0.0075% [at 95.7 µM]; with `CN(C(=O)C(Cl)Cl)c1ccc(OC(=O)c2ccco2)cc1`, 0.148% [at 46 µM].
